PubChem BioAssay (NCI)
Compounds without any hit were thinned out: in the full panel of roughly 79,000, 15% have a hit. The source made the active and inactive calls. No stated cut-off is given here; in the data, active means growth inhibition above about 70%; inactive means the rest.

Columns and labels:
[1] = NCI Yeast Anticancer Drug Screen. Data for the wt1 strain (AID 149);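 further: 0% = growth of vehicle-treated wt1 cultures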; conditions: S. cerevisiae wt1 strain (SPY 50644) growth inhibition, active compounds read high
How it was run: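 wt1 strain grown with compound or vehicle; inhibition taken from the growth difference.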

[2] = NCI Yeast Anticancer Drug Screen. Data for the rad50EPP+ strain (AID 151);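 further: 0% = growth of vehicle-treated control cultures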; conditions: S. cerevisiae rad50 mutant strain, active compounds read high
How it was run: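 Vehicle-normalised growth inhibition; rad50EPP+ yeast strain, altered in DNA damage repair, compound-treated.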

[3] = NCI Yeast Anticancer Drug Screen. Data for the rad50 strain (AID 155);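 further: 0% = growth of vehicle-only cultures of the same strain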; conditions: S. cerevisiae rad50 strain growth inhibition, active compounds read high
How it was run: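 DNA repair mutant yeast, compound exposure, growth read-out; inhibition is taken relative to vehicle.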

[4] = NCI Yeast Anticancer Drug Screen. Data for the mec2-1 strain (AID 157); conditions: S. cerevisiae mec2-1 strain, active compounds read high
How it was run: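 Mutant yeast (mec2-1) grown with compound; growth inhibition relative to vehicle control reported.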

[5] = NCI Yeast Anticancer Drug Screen. Data for the rad14 strain (AID 159);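 further: 0% = growth of vehicle-treated control cultures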; conditions: S. cerevisiae rad14 strain growth inhibition, active compounds read high
How it was run: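 DNA repair-defective yeast, compound-exposed; % growth inhibition derived by comparison with vehicle-treated controls.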

[6] = NCI Yeast Anticancer Drug Screen. Data for the sgs1 mgt1 strain (AID 161);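 further: 0% = growth of cultures given vehicle only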; conditions: S. cerevisiae sgs1 mgt1 strain, active compounds read high
How it was run: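 This yeast growth screen uses a strain with defined DNA-repair lesions; compound-treated growth is compared with vehicle-treated growth.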

[7] = NCI Yeast Anticancer Drug Screen. Data for the CLN2oe strain (AID 163);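 further: 0% = growth of vehicle-only control cultures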; conditions: S. cerevisiae CLN2oe strain, active compounds read high
How it was run: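 Compounds are applied to yeast harbouring a defined cell-cycle control change; reduced growth compared with vehicle-treated controls gives the value.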

[8] = NCI Yeast Anticancer Drug Screen. Data for the cln2 rad14 strain (AID 165);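 further: 0% = growth equal to vehicle treated cultures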; conditions: S. cerevisiae cln2 rad14 strain, active compounds read high
How it was run: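 Readout is yeast growth inhibition versus vehicle-treated controls, using a strain with cln2 and rad14 alterations exposed to compound.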

[9] = NCI Yeast Anticancer Drug Screen. Data for the bub3 strain (AID 167); conditions: S. cerevisiae bub3 mutant strain, active compounds read high
How it was run: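 In this screen, a yeast mutant lacking normal mitotic checkpoint function is challenged with compound. Relative growth versus vehicle gives the inhibition value.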

[10] = NCI Yeast Anticancer Drug Screen. Data for the wt2 strain (AID 169);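 further: 0% = growth of vehicle-treated yeast cultures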; conditions: S. cerevisiae wt2 strain growth inhibition, active compounds read high
How it was run: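 Against vehicle-treated controls, the growth of yeast exposed to each compound was compared, and the inhibition was recorded.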

[11] = NCI Yeast Anticancer Drug Screen. Data for the mlh1 strain (AID 171);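 further: 0% = growth of vehicle-treated control cultures of the same strain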; conditions: S. cerevisiae mlh1 strain growth inhibition, active compounds read high
How it was run: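 Measured: yeast growth. Reference: vehicle-treated controls. Organism: strain with a defined alteration affecting DNA damage repair or cell cycle control, treated with compound.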

[12] = NCI Yeast Anticancer Drug Screen. Data for the sgs1 strain (AID 173);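 further: 0% = growth of vehicle-only control cultures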; conditions: S. cerevisiae sgs1 mutant, active compounds read high
How it was run: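 Each compound was added to cultures of the altered yeast strain. Growth was recorded, and inhibition was derived by comparison with vehicle controls.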

[13] = NCI Yeast Anticancer Drug Screen. Data for the mlh1 rad18 strain (AID 175); conditions: S. cerevisiae mlh1 rad18 strain growth inhibition, active compounds read high
How it was run: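 Genetically defined yeast (DNA repair-deficient) exposed to compounds; growth inhibition determined relative to vehicle.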

[14] = NCI Yeast Anticancer Drug Screen. Data for the rad18 strain (AID 177); conditions: S. cerevisiae rad18 mutant growth inhibition, active compounds read high
How it was run: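 Vehicle-treated cultures served as the baseline for scoring compound-induced growth inhibition in DNA-repair-mutant yeast.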

[15] = NCI Yeast Anticancer Drug Screen. Data for the mgt1 strain (AID 153); conditions: S. cerevisiae mgt1 mutant growth inhibition, active compounds read high
How it was run: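 Vehicle-normalized growth inhibition is determined in mgt1 yeast, a strain selected for a defined alteration in DNA repair or cell cycle control.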

[16] = at 5.0 µM (retest, dose inferred, filed as 0.5)
[17] = at 50.0 µM (retest, dose inferred, filed as 5.0)

Measured: growth inhibition

Cc1cccc[c]1[Sn]([Cl])([S]/C(C#N)=N/N=C/c1ccc(N(C)C)cc1)[c]1ccccc1C
active: [3]; [17] 89% | [3]; at 50.0 µM 97.4% | [3]; at 100.0 µM 94% | [4]; [17] 90% | [4]; at 50.0 µM 98.2% | [4]; at 100.0 µM 93% | [5]; at 100.0 µM 93% | [6]; [17] 92% | [6]; at 50.0 µM 98.3% | [7]; at 100.0 µM 94% | [8]; [17] 89% | [8]; at 50.0 µM 97.1% | [9]; [17] 92% | [9]; at 50.0 µM 97.2% | [9]; at 100.0 µM 89% | [10]; at 100.0 µM 89% | [11]; at 100.0 µM 90% | [12]; at 100.0 µM 94% | [13]; [17] 86% | [13]; at 50.0 µM 98.4% | [14]; at 100.0 µM 92%
inactive: [1]; at 1.2 µM -4% | [1]; at 3.7 µM -3% | [1]; at 11.0 µM -8% | [1]; at 33.0 µM 35% | [1]; at 100.0 µM 48% | [2]; at 1.2 µM 0% | [2]; at 3.7 µM -1% | [2]; at 11.0 µM 0% | [2]; at 33.0 µM 12% | [2]; at 100.0 µM 13% | [3]; at 1.2 µM -3% | [3]; at 3.7 µM -1% | [3]; [16] 40% | [3]; at 11.0 µM 12% | [3]; at 33.0 µM 67% | [4]; at 1.2 µM 2% | [4]; at 3.7 µM -1% | [4]; [16] 9% | [4]; at 11.0 µM 8% | [4]; at 33.0 µM 51% | [5]; at 1.2 µM -1% | [5]; at 3.7 µM 3% | [5]; at 11.0 µM 11% | [5]; at 33.0 µM 58% | [6]; [16] 37% | [7]; at 1.2 µM 0% | [7]; at 3.7 µM 0% | [7]; at 11.0 µM 2% | [7]; at 33.0 µM 53% | [8]; [16] 25% | [9]; at 1.2 µM -8% | [9]; at 3.7 µM -6% | [9]; [16] 34% | [9]; at 11.0 µM 0% | [9]; at 33.0 µM 46% | [10]; at 1.2 µM -1% | [10]; at 3.7 µM -2% | [10]; at 11.0 µM -6% | [10]; at 33.0 µM 32% | [11]; at 1.2 µM 3% | [11]; at 3.7 µM -5% | [11]; at 11.0 µM -4% | [11]; at 33.0 µM 35% | [12]; at 1.2 µM -1% | [12]; at 3.7 µM -3% | [12]; at 11.0 µM -1% | [12]; at 33.0 µM 66% | [13]; [16] 47% | [14]; at 1.2 µM 0% | [14]; at 3.7 µM -2% | [14]; at 11.0 µM 10% | [14]; at 33.0 µM 61%

Cc1c(N=Nc2ccc(Cl)cc2)c(C)n(C2OC(CO)C(O)C(O)C2O)c(=S)c1C#N (stereo not drawn)
active: [2]; at 100.0 µM 81% | [15]; at 100.0 µM 91% | [5]; at 100.0 µM 71% | [6]; at 50.0 µM 87% | [9]; at 50.0 µM 75.5% | [10]; at 100.0 µM 90% | [11]; at 100.0 µM 90% | [12]; at 100.0 µM 82% | [13]; at 50.0 µM 83.9%
inactive: [1]; at 1.2 µM 1% | [1]; at 3.7 µM 2% | [1]; at 11.0 µM 3% | [1]; at 33.0 µM 9% | [1]; at 100.0 µM 24% | [2]; at 1.2 µM 5% | [2]; at 3.7 µM 19% | [2]; at 11.0 µM 40% | [2]; at 33.0 µM 66% | [15]; at 1.2 µM -1% | [15]; at 3.7 µM 1% | [15]; at 11.0 µM 12% | [15]; at 33.0 µM 66% | [3]; at 1.2 µM -3% | [3]; at 3.7 µM -9% | [3]; [16] -11% | [3]; at 11.0 µM -2% | [3]; at 33.0 µM 35% | [3]; [17] 52% | [3]; at 50.0 µM 60.4% | [3]; at 100.0 µM 66% | [5]; at 1.2 µM -2% | [5]; at 3.7 µM -3% | [5]; at 11.0 µM 6% | [5]; at 33.0 µM 28% | [6]; [16] 1% | [6]; [17] 65% | [7]; at 1.2 µM -2% | [7]; at 3.7 µM -2% | [7]; at 11.0 µM 1% | [7]; at 33.0 µM 15% | [7]; at 100.0 µM 54% | [8]; [16] 44% | [8]; [17] 52% | [8]; at 50.0 µM 59.5% | [9]; at 1.2 µM 0% | [9]; at 3.7 µM 2% | [9]; [16] 1% | [9]; at 11.0 µM 9% | [9]; at 33.0 µM 23% | [9]; [17] -3% | [9]; at 100.0 µM 45% | [10]; at 1.2 µM -2% | [10]; at 3.7 µM -3% | [10]; at 11.0 µM 1% | [10]; at 33.0 µM 37% | [11]; at 1.2 µM 2% | [11]; at 3.7 µM 1% | [11]; at 11.0 µM 8% | [11]; at 33.0 µM 45% | [12]; at 1.2 µM 1% | [12]; at 3.7 µM 5% | [12]; at 11.0 µM 12% | [12]; at 33.0 µM 55% | [13]; [16] -19% | [13]; [17] 53%

CCCCCCCCCC/C=C\CC(=O)O
inactive: [1]; at 1.2 µM -1% | [1]; at 3.7 µM -2% | [1]; at 11.0 µM -3% | [1]; at 33.0 µM 2% | [2]; at 1.2 µM -4% | [2]; at 3.7 µM 3% | [2]; at 11.0 µM 11% | [2]; at 33.0 µM 22% | [2]; at 100.0 µM 47% | [15]; at 1.2 µM -3% | [15]; at 3.7 µM -2% | [15]; at 11.0 µM -2% | [15]; at 33.0 µM 28% | [4]; at 1.2 µM -3% | [4]; at 3.7 µM 0% | [4]; [16] 5% | [4]; at 11.0 µM 1% | [4]; at 33.0 µM 8% | [4]; at 50.0 µM -0.8% | [5]; at 1.2 µM 0% | [5]; at 3.7 µM 1% | [5]; at 11.0 µM 9% | [5]; at 33.0 µM 33% | [6]; [16] -1% | [6]; at 50.0 µM 6.35% | [7]; at 1.2 µM -3% | [7]; at 3.7 µM -1% | [7]; at 11.0 µM -1% | [7]; at 33.0 µM -5% | [8]; [16] 7% | [8]; [17] 14% | [8]; at 50.0 µM 9.65% | [9]; at 1.2 µM -2% | [9]; at 3.7 µM -4% | [9]; [16] 1% | [9]; at 11.0 µM -8% | [9]; at 33.0 µM -3% | [9]; [17] 1% | [9]; at 50.0 µM 36.1% | [10]; at 1.2 µM -2% | [10]; at 3.7 µM 6% | [10]; at 11.0 µM -3% | [10]; at 33.0 µM 3% | [12]; at 1.2 µM -3% | [12]; at 3.7 µM -2% | [12]; at 11.0 µM 2% | [12]; at 33.0 µM 31% | [13]; [16] 4% | [13]; at 50.0 µM -21.2% | [14]; at 1.2 µM -3% | [14]; at 3.7 µM 2% | [14]; at 11.0 µM -1% | [14]; at 33.0 µM 48%
active: [1]; at 100.0 µM 97% | [15]; at 100.0 µM 99% | [4]; [17] 74% | [4]; at 100.0 µM 99% | [5]; at 100.0 µM 99% | [6]; [17] 89% | [7]; at 100.0 µM 73% | [9]; at 100.0 µM 98% | [10]; at 100.0 µM 98% | [12]; at 100.0 µM 99% | [13]; [17] 87% | [14]; at 100.0 µM 99%
